Experiment [1] addresses Thyrotropin receptor (Homo sapiens) (UniProt P16473). Nature of the experiment: qHTS assay to identify small molecule agonists of the thyroid stimulating hormone receptor (TSHR) signaling pathway (AID 1224843; calls by dose curve; note: nearly all actives have a fitted effect of over 45% in size). Put shortly:
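Agonist activity read as cAMP rise via d2/cryptate HTRF competition, 1 h room-temperature detection, in HEK293 cells expressing TSHR. Fifteen-point titrations, each run in triplicate, with a 30 min room-temperature incubation beforehand.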

Experiment [2] can be described thus: qHTS assay to identify small molecule agonists of the hypoxia (HIF-1) signaling pathway - cell viability counter screen (AID 1224844; calls by dose curve; note: nearly all actives have a fitted effect of over 50% in size). The method in brief: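 HRE-bla ME-180; 0.5% dFBS; cpd 17 h, 37C, 5% CO2; CellTiter-Glo lum., 30 min RT, post-FRET read, same wells.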
Experiment [3] is described as follows: qHTS assay to identify small molecule agonists of H2AX (AID 1224845; active = well fitted activation curve with a large enough effect in the signal ratio in the repeat runs, not every such curve was filed as active; the % refers to the signal ratio). Put shortly:
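Phospho-H2AX Ser139 measured by HTRF (ex 320 nm; em 665 and 620 nm) after 24 hr antibody incubation. Compounds, 15 concentrations, 0.76% DMSO, were applied to CHO-K1 cells for 3hr at 37C before lysis.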

Experiment [4] in a line: qHTS assay to identify small molecule agonists of the hypoxia (HIF-1) signaling pathway (AID 1224846; active = well fitted activation curve with a large enough effect in the signal ratio in the repeat runs, not every such curve was filed as active; the % refers to the signal ratio). The method in brief: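 Reporter induction in HRE-bla ME-180 cells is taken as agonism: cells sit 5 hrs after plating, receive compounds or DMSO only, incubate 17 hrs at 37C under 5% CO2, and are loaded with CCF4-AM for beta-lactamase FRET measurement.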
The nature of experiment [5]: qHTS assay to identify small molecule agonists of H2AX - cell viability counter screen (AID 1224847; calls by dose curve; note: top concentration of the series differs between compounds; nearly all actives have a fitted effect of over 30% in size). Put shortly:
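We seed wild-type CHO-K1 cells overnight, treat them for 3 hr at 37C with compounds in 15-concentration series, and quantify remaining viability by CellTiter-Glo luminescence.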

Experiment [6] in a line: qHTS assay to identify small molecule antagonists of the estrogen related receptor (ERR) signaling pathway from Tox21 library (AID 1224848). Note: nearly all actives have a fitted effect of over 50% in size. The method in brief:
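Luciferase luminescence (ONE-Glo, 30 min room temperature) was the read-out. Cells of the NTP-supplied ERR line, 2,000 per well, were given 6 h at 37 C before compound addition in DMSO and 18 h exposure at 37 C.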

Experiment [7] can be described thus: qHTS assay to identify small molecule agonists of the estrogen related receptor (ERR) signaling pathway from Tox21 library (AID 1224849; calls by dose curve; note: nearly all actives have a fitted effect of over 15% in size). Particulars: ERR reporter cell line, ONE-Glo luciferase, 18 h; at 92.4 µM (top of the series) unless noted. Put shortly: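 Tox21 compounds tested for ERR agonism in an NTP reporter cell line: 18 h treatment at 37 C, then ONE-Glo luminescence.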

Experiment [8] can be described thus: qHTS RealTime-Glo MT Cell Viability Assay in HepG2 cells - 24 hour (AID 1224867). Note: nearly all actives have a fitted effect of over 50% in size. Put shortly:
(§1)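 Compound treatment began 5 h after plating HepG2 cells (600/well) with NanoLuc luciferase and prosubstrate. Plates stayed at 37 C for 40 h; luminescence was captured at six time points, 0 h through 40 h.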

Experiment [9] in a line: A CellTox Green Cytotoxicity Assay to monitor cytotoxicity in HEK293 cells - 0 hour (AID 1224869). Note: nearly all actives have a fitted effect of over 50% in size. Put shortly:
(§2)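 Tox21 screen in HEK293: membrane-impermeant cyanine dye fluoresces on binding dead-cell DNA; compound pinned 5 h post-seeding, plates held at 37 C, signal read repeatedly through 40 h.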

The nature of experiment [10]: qHTS RealTime-Glo MT Cell Viability Assay in HepG2 cells - 40 hour (AID 1224870). Note: nearly all actives have a fitted effect of over 50% in size. Put shortly:
(§3)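 Real-time viability: cells seeded at 600 per well together with NanoLuc and cell-permeant prosubstrate, compounds added after 5 h incubation. Luminescence tracked at 0, 8, 16, 24, 32 and 40 h of exposure.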

Experiment [11] in a line: A CellTox Green Cytotoxicity Assay to monitor cytotoxicity in HEK293 cells - 40 hour (AID 1224871). Note: nearly all actives have a fitted effect of over 45% in size. Put shortly:
as §2

Experiment [12] can be described thus: qHTS RealTime-Glo MT Cell Viability Assay in HEK293 cells - 16 hour (AID 1224872). The method in brief:
(§4)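 Quantitative high-throughput screen of the Tox21 10K library in HEK293: cells and RealTime-Glo reagents plated together, compound added at 5 h, luminescence monitored through 40 h at 37 C.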

Experiment [13] in a line: qHTS RealTime-Glo MT Cell Viability Assay in HepG2 cells - 8 hour (AID 1224873). Note: nearly all actives have a fitted effect of over 55% in size. Put shortly: as §3
Experiment [14] in a line: A CellTox Green Cytotoxicity Assay to monitor cytotoxicity in HEK293 cells - 24 hour (AID 1224875). Note: nearly all actives have a fitted effect of over 45% in size. Put shortly:
as §2

Experiment [15] in a line: A CellTox Green Cytotoxicity Assay to monitor cytotoxicity in HepG2 cells - 16 hour (AID 1224876). Note: nearly all actives have a fitted effect of over 45% in size. Put shortly: (§5)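 Measurements at 0, 8, 16, 24, 32 and 40 h of treatment captured CellTox Green fluorescence in HepG2 cells that had been co-plated with reagent and preincubated 5 h at 37 C/5% CO2.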
Experiment [16] is described as follows: qHTS RealTime-Glo MT Cell Viability Assay in HepG2 cells - 32 hour (AID 1224877). Note: nearly all actives have a fitted effect of over 55% in size. Put shortly:
as §1

A short description of experiment [17]: A CellTox Green Cytotoxicity Assay to monitor cytotoxicity in HepG2 cells - 24 hour (AID 1224878). Note: nearly all actives have a fitted effect of over 45% in size. The method in brief: as §5
The nature of experiment [18]: A CellTox Green Cytotoxicity Assay to monitor cytotoxicity in HepG2 cells - 40 hour (AID 1224879). Note: nearly all actives have a fitted effect of over 40% in size. The method in brief: as §5
A short description of experiment [19]: qHTS RealTime-Glo MT Cell Viability Assay in HEK293 cells - 32 hour (AID 1224868). The method in brief:
as §4

Experiment [20] in a line: qHTS RealTime-Glo MT Cell Viability Assay in HEK293 cells - 40 hour (AID 1224874). Note: nearly all actives have a fitted effect of over 50% in size. The conditions noted are these: RealTime-Glo luminescence; max response: hits give low values. The method in brief:
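HEK293 + NanoLuc + prosubstrate, 600 cells/well; 5 h, 37 C/5% CO2; compound 23 nL in DMSO by pintool; 37 C; luminescence read at 0, 8, 16, 24, 32 and 40 h time points.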

A number with no mark means an inactive call. Results filed as inconclusive are left out. Calls of active or inactive are those of the source. Unless noted, calls come from the whole dose curve; as a rule, active = well fitted curve in the direction sought with a large enough effect in the repeat runs; inconclusive = weak or mixed curves; inactive = no such curve, though single readings can be large; an effect the other way counts as inactive or inconclusive.
% is set by controls: 0 for no effect and ±100 for the full control effect.

Chain of Thyrotropin receptor (Homo sapiens) (P16473 whole entry, looked up): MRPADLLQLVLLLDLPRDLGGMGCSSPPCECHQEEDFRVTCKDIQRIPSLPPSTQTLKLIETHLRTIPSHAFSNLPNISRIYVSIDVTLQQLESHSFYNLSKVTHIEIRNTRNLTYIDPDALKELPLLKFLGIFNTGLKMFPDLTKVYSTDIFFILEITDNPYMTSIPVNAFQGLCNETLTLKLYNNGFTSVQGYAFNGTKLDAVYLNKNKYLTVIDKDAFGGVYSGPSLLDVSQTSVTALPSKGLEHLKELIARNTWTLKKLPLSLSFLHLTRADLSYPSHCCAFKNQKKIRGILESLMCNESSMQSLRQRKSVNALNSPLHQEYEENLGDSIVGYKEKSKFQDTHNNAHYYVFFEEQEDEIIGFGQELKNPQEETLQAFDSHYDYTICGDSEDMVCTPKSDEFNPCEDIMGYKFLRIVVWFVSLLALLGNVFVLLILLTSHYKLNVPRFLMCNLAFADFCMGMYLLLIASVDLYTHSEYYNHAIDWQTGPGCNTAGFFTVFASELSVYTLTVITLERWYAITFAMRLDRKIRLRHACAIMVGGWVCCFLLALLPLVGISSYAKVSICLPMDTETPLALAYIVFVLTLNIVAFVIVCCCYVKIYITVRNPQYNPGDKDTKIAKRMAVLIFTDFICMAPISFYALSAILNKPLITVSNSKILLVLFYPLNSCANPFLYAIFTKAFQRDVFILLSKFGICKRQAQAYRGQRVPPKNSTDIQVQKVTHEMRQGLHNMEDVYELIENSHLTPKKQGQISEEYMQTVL

Turning to `C(COCC1CO1)OCC1CO1` (stereo not given), the Potency result in experiment [1], in experiment [2], in [5], in experiment [6], in experiment [8] and in experiment [10] was “inactive” in each case. Also, the Potency result in experiment [11], in [12], in experiment [14], in [15], in experiment [16] and in experiment [17] was “inactive” in each case. The Potency entry in experiment [18] was “inactive”. Moreover, the molecule was called inactive in [3], in [4], in [9] and in experiment [13]. Besides, in experiment [7], the activity change, positive = activation was 0.301%.
Consider `Cc1ccc(S(=O)(=O)N[C@@H](CCCCN)C(=O)CCl)cc1`, for which the Potency result in experiment [1], in [2], in experiment [5], in experiment [6], in experiment [8] and in experiment [19] was “inactive” each time. Besides, the Potency result in experiment [10], in experiment [11], in experiment [12], in experiment [14], in [15] and in [16] was “inactive” throughout. In addition, the Potency entry in experiment [17] and in experiment [18] was “inactive” each time. In addition, the molecule was classed as inactive in experiment [3], in [4], in experiment [9] and in experiment [13]. Moreover, the activity change, positive = activation in experiment [7] is 0.318% [at 42.5 µM]. In addition, the max response in experiment [20] is 2.57%.
As to `C#CCOC(=O)/C=C(C)/C=C/CC(C)CCCC(C)C` (stereo not given), the Potency entry in [1], in [2], in experiment [5], in [6], in experiment [8] and in experiment [10] was “inactive” each time. In addition, the Potency result in experiment [11], in experiment [12], in [14], in [15], in experiment [16] and in experiment [17] was “inactive” in each case. Besides, the Potency result in experiment [18] was “inactive”. Moreover, the result in experiment [3], in [4], in [9] and in experiment [13] was inactive. In addition, in experiment [7], the activity change, positive = activation was 0.281%. Moreover, the max response in [20] is 17.6%.
For `ClCC1CO1` (stereo not given), the Potency result in [1], in experiment [2], in [5], in experiment [6], in experiment [8] and in [19] was “inactive” throughout. For the same molecule, the Potency entry in experiment [10], in experiment [11], in [12], in experiment [14], in experiment [15] and in [16] was “inactive” in each case. For the same molecule, the Potency entry in experiment [17] was “inactive”. For the same molecule, the molecule was classed as inactive in experiment [3], in experiment [4], in [9] and in experiment [13]. In experiment [7], the activity change, positive = activation is -2.49%.
As to `S=C=S`, the Potency entry in [1], in experiment [2], in [5], in experiment [6], in [8] and in experiment [19] was “inactive” in each case. Moreover, the Potency entry in experiment [10], in experiment [11], in experiment [14], in [15], in experiment [16] and in experiment [17] was “inactive” each time. Besides, the Potency entry in [18] was “inactive”. The outcome in experiment [3], in experiment [4], in [9] and in [13] was inactive. For the same molecule, the activity change, positive = activation in [7] is 2.11%. For the same molecule, the max response in experiment [20] is 6.94%.
For the molecule `Cc1ccc(-c2nc3ccc(C)cn3c2CC(=O)N(C)C)cc1`, the Potency result in [1], in experiment [2], in experiment [5], in experiment [6], in experiment [8] and in [10] was “inactive” in each case. Further, the Potency result in experiment [11], in experiment [12], in experiment [14], in experiment [15], in experiment [16] and in [17] was “inactive” each time. Moreover, the Potency result in [18] was “inactive”. The molecule was called inactive in experiment [3], in experiment [4], in experiment [9] and in experiment [13]. For the same molecule, the activity change, positive = activation in experiment [7] was 37.3% [at 42.5 µM] (active).
With `CCC1(c2ccccc2)CCC(=O)NC1=O` (stereo not given), the Potency entry in [1], in experiment [2], in experiment [5], in [8], in experiment [19] and in experiment [10] was “inactive” in each case. Also, the Potency result in experiment [11], in experiment [12], in experiment [14], in experiment [15], in experiment [16] and in experiment [17] was “inactive” in each case. Besides, the Potency entry in [18] was “inactive”. For the same molecule, the result in experiment [3], in experiment [4], in experiment [9] and in experiment [13] was inactive. Moreover, in experiment [20], the max response was -2.24%.

For the origin of these results see PubChem BioAssay (Tox21).
